About 83,000 compounds went through this panel and 20% of them were active in at least one assay; those are over-represented in the sample as a whole.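 Results are percent growth after 48 hours of single-concentration exposure. 100 means growth as in untreated cells, lower positive values show inhibition; negative values down to -100 show cell death.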 Unmarked numbers belong to inactive results. Activity calls are given as the source filed them. Rule for the calls: active = growth percent below 10; inactive = the rest.

Holding throughout (test): NCI-60 one-dose screen, 48 h (100 = growth as untreated, 0 = no growth, -100 = all killed)
Common to all, as to conditions: 10 µM unless noted

Test [1] deals with NCI-H23 lung.
The test system of test [2] is NCI-H226 lung.
Test [3] concerns NCI-H322M lung.
The subject of test [4] is HOP-62 NSCLC.
In test [5] the test system is NCI-H460 lung.
Test [6] deals with HOP-92 NSCLC.
Test [7] has as its system NCI-H522 lung.
Test [8] relates to A549/ATCC NSCLC.
Test [9] deals with 786-0 renal.
Test [10] concerns COLO 205 colon.
The subject of test [11] is DU-145 prostate.
The subject of test [12] is MALME-3M melanoma.
Test [13] has as its system MDA-MB-231 breast.
The subject of test [14] is RXF 393 renal.
Test [15] has as its system SF-268 CNS.
Test [16] concerns SF-295 CNS.
For test [17], the system named is SF-539 CNS.
For test [18], the system named is UACC-257 melanoma.
For test [19], the system named is M14 melanoma.
The test system of test [20] is K-562 leukemia.

As for `Nc1ncnc2c1N=C(c1ccc(F)cc1)CC(c1sc(Cl)nc1Cl)N2` (stereo not given), the growth in [1] was 92.9%; in test [2] it was 90.1%; in [3], 106%; in test [4], 105%; in test [5], 101%; in [6], 71%. In addition, the growth in test [7] is 88.7%; in test [8] it was 92.4%; in test [9], 92.6%; in [10] it was 104%; in [11] it was 98.8%; in [12] it was 111%. Also, the growth was 88.2% in test [13]; 78.3% in test [14]; 85.4% in test [15]; 95.8% in test [16]; 85.7% in test [17]; 91% in [18]. Moreover, the growth in test [19] is 109%.

Take `CN=C1C=C/C(=N/N=c2/ccn(O)cc2C)C=C1C`: the growth in test [1] is 90%; in test [2] it was 103%; in test [3], 113%; in test [4], 97.2%; in test [5], 111%; in test [6], 85.7%. Besides, the growth was 77.9% in [7]; 88.8% in [8]; 89.3% in [9]; 138% in [10]; 104% in test [11]; 115% in [20]. In addition, the growth in test [13] was 86.4%; in test [14], 96.8%; in [15], 102%; in test [17], 90.2%; in [18] it was 98.5%; in [19], 101%.

In the case of `COc1ccc(C2C3=C(COC3=O)N(CCO)c3cc(OC)c(OC)cc32)cc1` (stereo not given), the growth was 106% in [1]; 101% in [2]; 104% in test [3]; 95.7% in [4]; 105% in test [5]; 86.9% in [6]. The growth is 92.8% in test [7]; 108% in [8]; 96.3% in test [9]; 110% in [10]; 113% in test [11]; 82.5% in test [20]. The growth in [13] is 112%; in test [14], 114%; in test [15], 101%; in [16], 110%; in [17], 105%; in [18], 116%. The growth in test [19] is 108%.

As for `COc1cc(OC)cc(-c2n/c(=C\c3c(O)[nH]c4ccc(Cl)cc34)cc3c2=Nc2ccccc2-3)c1`, the growth in test [1] is 34%; in test [2], 84.3%; in test [3] it was 93.2%; in test [4], 72.5%; in test [5] it was 43.3%; in test [6], 92.6%. The growth in test [7] was 60.7%; in test [8] it was 58.5%; in [9] it was 39.3%; in test [10], 90.5%; in test [11], 18.4%; in test [20], 28%. Also, the growth was 64.5% in test [13]; 76.8% in test [14]; 52.8% in test [15]; 104% in [17]; 108% in test [18]; 86% in test [19].

With `CC(=O)[C@@]1(O)[C@H](C)C[C@H]2[C@@H]3C=C(C)C4=Cc5c(cnn5-c5ccccc5)C[C@]4(C)[C@H]3[C@@H](O)C[C@@]21C`, the growth in test [1] was 32.4%; in [2] it was 63.3%; in [3] it was 75.9%; in [4], 34.8%; in [5], -20.5% (active); in test [6] it was 13.2%. Further, the growth in test [7] was -2.67% (active); in [8], 14.5%; in test [9], -9.28% (active); in test [10], -23.8% (active); in test [11] it was 54.6%; in test [20] it was -60.9% (active). In addition, the growth in [12] is 41.8%; in test [13] it was 26.1%; in test [15] it was 27.9%; in test [16] it was -49.1% (active); in test [17], -21.8% (active); in test [18] it was 54.6%. In test [19], the growth is 43.7%.

Turning to `COc1ccc(/C(=C\c2ccc3c(c2)OCO3)C(=O)Nc2nc3ccccc3s2)cc1`, the growth was 106% in test [1]; 97.6% in test [2]; 94.4% in test [3]; 95.5% in test [4]; 110% in test [5]; 104% in test [6]. The growth was 81.5% in test [7]; 93.9% in [8]; 97.2% in test [9]; 110% in [10]; 102% in test [11]; 95.3% in test [12]. In addition, the growth in test [13] is 102%; in test [14], 118%; in test [15], 96%; in test [17] it was 104%; in [18] it was 99.7%; in test [19], 107%.

For the compound `Fc1ccc2nc(-c3ccc(-c4noc(-c5ccc(Cl)cc5)n4)cc3)[nH]c2c1`, the growth in [1] is 104%; in test [2], 97.1%; in test [3] it was 107%; in [4] it was 103%; in test [5], 103%; in test [6], 105%. Further, the growth was 87.1% in test [7]; 100% in [8]; 86.5% in test [9]; 116% in test [10]; 98.5% in [11]; 92.5% in test [20]. In addition, the growth is 106% in [13]; 110% in test [14]; 105% in test [15]; 100% in test [17]; 101% in [18]; 107% in test [19].

As to `O=C(NCCNC(=O)c1cc(S(=O)(=O)NCCc2ccccc2)c(O)c(O)c1O)c1cc(S(=O)(=O)NCCc2ccccc2)c(O)c(O)c1O`, the growth in test [1] is 38.9%; in test [2] it was 49.5%; in test [3] it was 39.5%; in test [4], 34.6%; in [5], 32.1%; in test [6], 73.9%. In addition, the growth in test [7] is 41.6%; in test [8] it was 45.8%; in test [9] it was 53.4%; in [10] it was 104%; in [11], 77.1%; in test [12], 94.3%. For the same compound, the growth in test [13] was 59.9%; in test [14] it was 78.1%; in test [15] it was 45.9%; in test [17], 20.3%; in test [18] it was 86.1%; in test [19], 44.4%.

For `O=C(Nc1ccccc1Cl)Oc1ccc2ccccc2c1`, the growth in [1] is 91.3%; in test [2], 88.2%; in test [3] it was 109%; in test [4], 92.9%; in [5], 102%; in [6], 101%. Besides, the growth is 79.6% in test [7]; 94.9% in test [8]; 90.9% in test [9]; 118% in test [10]; 107% in test [11]; 85.3% in test [20]. In addition, the growth in [13] was 88.7%; in [14] it was 99.6%; in [15], 101%; in test [17], 92.5%; in [18] it was 93.5%; in [19], 101%.

Values taken from PubChem BioAssay (NCI).
